A structure can be active in one record and inactive in another. Active and inactive are the calls of the source. The calls were made as follows: active = hit-call score of the fitted dose curve at least 0.9, where 1 is the maximum; inactive = score below 0.9.

Read-out in the assay: matrix metalloproteinase-3 (MMP3), MMP3 (gene 4314)
Briefly: LTEA_HepaRG_MMP3: Life Technologies and Expression Analysis (LTEA) Assay for matrix metalloproteinase-3 (MMP3) using HepaRG (AID 2283519). The conditions noted are these: mRNA level, 48 h; actives raise or lower the signal. On the procedure: LTEA_HepaRG is a cell based, multiplexed-readout assay that uses HepaRG, a human liver cell line, with measurements taken at 48 hours after chemical dosing on a 96-well plate.LTEA_HepaRG_MMP3 is one of 102 assay component(s) measured in the LTEA HepaRG cell culture assay. It is a marker of Fibrosis.Data from the assay component LTEA_HepaRG_MMP3 was analyzed into 1 endpoint. This assay endpoint, LTEA_HepaRG_MMP3, was analyzed with bidirectional fitting relative to DMSO as the negative control and baseline of activity. Using a type of inducible reporter, measures of mRNA induction for gain or loss-of-signal activity can be used to understand regulation of transcription factor activity. To generalize the intended target to other relatable targets, this assay endpoint is annotated to the protease intended target family, where the subfamily is matrix metalloproteinase.
A total of 1060 chemcials from the ToxCast library were tested in eight-point concentration-response experiments. Cell culture and cytotoxicity assays were conducted at Thermo Fisher Scientific's Custom Services facility (Madison, WI). A single lot of human HepaRG cells (Thermo Fisher Scientific, Frederick, MD) was used for the cell culture experiments. 96-well format collagen type I coated plates of human HepaRG cells were prepared using established methods. Briefly, cryopreserved HepaRG cells were thawed, plated at a density of approximately 100,000 cells/well in HepaRG Thaw, Plate, and General Purpose media (HPRG770, Thermo Fisher Scientific), and incubated for 48 hours. 0.5% DMSO was selected as vehicle control to balance the requisite need of DMSO in HepaRG cultures to maintain differentiation (for example, baseline metabolism, proportions of hepatocytes vs. cholangiocytes), while enabling further hepatic receptor pathway activation (for example, PXR and CAR) in response to chemical exposure. 48 hours after plating, the culture medium was replaced with HepaRG Serum-Free Incudtion Media. Cells were exposed to each test chemical in duplicate and maintained in CO2 incubators for another 48 hours. Chemical plates were thawed to room temperature and 200x concentrations of treatment groups were prepared. 8-point conentration-reponse curves were made with the highest exposure at 100 uM, followed by half-log dilutions, all in 0.5% DMSO. Each test plate contained variouse controls, induction positive controls (1mM phenobarbital), cytotoxicity positive controls ([…] aflatoxin B1), vehicle controls (0.5% DMSO), and total lysis controls (0.5% DMSO). Cell morphology images were taken using an Essen IncuCyte FLR automated microscope, with six 96-well plates imaged in about 24 minutes. Images were captured and exported and JPEG files. Spent culture media was transfered to black-well plates for the LDH assay, and remaining media was sorted at -80 C for later use. Cells were treated with RLT buffer and frozen until shipped for gene expression analysis. Total RNA was isolated from the cell suspension in 75 uL of Buffer RLT (Qiagen, Germantown, MD 20874) by Quintiles/Expression Analysis (Durham, NC) using a custom isolation procedure. Total RNA from each plate well was transferred to a preamplification plate. Fluidigm's 96.96 Dynamic ArrayTM (Fluidigm, Amsterdam, the Netherlands) technology was used for gene expression analyses by quantitative reverse transcription polymerase chain reaction (qRT-PCR, performed by Quintiles/Expression Analysis, Durham, NC)89. Standard TaqManTM Assays (Applied Biosystems/ThermoFisher Scientific, Foster City, CA) were used to assess the expression of 93 genes selected based on their selectivity and sensitivity to important hepatic receptors known to be modulated by environmental chemicals; importance in human hepatocyte functionality; and hepatotoxicity. […]
As to `Oc1cc(Cl)ccc1Oc1ccc(Cl)cc1Cl`, the compound was classed as inactive and the AC50 (usually the concentration giving half of the maximal activity seen) is 51 µM (active).
As to `O=C(NC(=O)c1c(F)cccc1F)Nc1ccc(OC(F)(F)C(F)OC(F)(F)F)c(Cl)c1` (stereo not given), the compound was called inactive.
The same measure, in the same setting: next, `O=S(=O)(O)C(F)(F)C(F)(F)C(F)(F)C(F)(F)C(F)(F)C(F)(F)C(F)(F)C(F)(F)F`: “inactive”.
Consider `N#Cc1c(Cl)c(Cl)c(Cl)c(C#N)c1Cl`, for which the AC50 is 21 µM (active).
As for `O=C(O)C(F)(F)C(F)(F)C(F)(F)C(F)(F)C(F)(F)C(F)(F)C(F)(F)F`, the compound was classed as inactive.
Still for that read-out and setting: the entry for `CN1CSC(=S)N(C)C1` is “inactive”; for `O=S1OCC2C(CO1)C1(Cl)C(Cl)=C(Cl)C2(Cl)C1(Cl)Cl` (stereo not given) it is “inactive”.
With `CC(C)(C)C(O)C(Oc1ccc(Cl)cc1)n1cncn1` (stereo not given), the concentration at half-maximal activity (AC50) is 50 µM (active) and the call was inactive.
In the case of `COc1nn(CSP(=S)(OC)OC)c(=O)s1`, the compound was called inactive.
On to `O=[N+]([O-])c1c(Cl)c(Cl)c(Cl)c(Cl)c1Cl`, for which the half-maximal activity concentration (AC50) is 50 µM (active).
For `CCC(C)(NC(=O)c1cc(Cl)c(C)c(Cl)c1)C(=O)CCl` (stereo not given), the outcome was inactive.
Turning to `OCCOc1ccccc1`, the compound was called inactive.
On the same count and under the same terms, the entry for `Oc1ccc(Cl)cc1Cc1ccccc1` is “inactive”; for `CNC(=O)Oc1cccc(N=CN(C)C)c1` it is “inactive”; for `C#CCN1C(=O)COc2cc(F)c(N3C(=O)C4=C(CCCC4)C3=O)cc21` it is “inactive”.
Take `CC[C@H](C)[C@H]1O[C@]2(C=C[C@@H]1C)C[C@@H]1C[C@@H](C/C=C(\C)[C@@H](O[C@H]3C[C@H](OC)[C@@H](O[C@H]4C[C@H](OC)[C@@H](O)[C@H](C)O4)[C@H](C)O3)[C@@H](C)/C=C/C=C3\CO[C@@H]4[C@H](O)C(C)=C[C@@H](C(=O)O1)[C@]34O)O2` (tested in a mixture with another compound): the concentration at half-maximal activity (AC50) is 40.2 µM (active).
For `CCN(CC)C(=O)SCc1ccc(Cl)cc1`, the outcome was inactive.
Still for that read-out and setting: next, `Cc1[nH]c(=O)n(C(C)(C)C)c(=O)c1Cl`: “inactive”; `CCC(C)Nc1c([N+](=O)[O-])cc(C(C)(C)C)cc1[N+](=O)[O-]` (stereo not given): “inactive”; `ClC1C(Cl)C(Cl)C(Cl)C(Cl)C1Cl` (stereo not given): “inactive”.
With `O=C(Nc1ccccc1)Nc1cnns1`, the AC50 is 91.2 µM (active).
Turning to `O=C(O)COc1ccc(Cl)cc1Cl`, the call was inactive.
Still for that read-out and setting: the entry for `COP(=O)(OC)OC=C(Cl)Cl` is “inactive”.
The same measure, in the same setting: next, `CCCN(CCC)c1c([N+](=O)[O-])cc(C(F)(F)F)cc1[N+](=O)[O-]`: “inactive”; `CC(C)N(C(=O)COc1nnc(C(F)(F)F)s1)c1ccc(F)cc1`: “inactive”.
In the case of `CC(C)(C)C(O)/C(=C\c1ccc(Cl)cc1Cl)n1cncn1` (stereo not given), the result was inactive.
Take `COP(=S)(OC)Oc1ccc(SC)c(C)c1`: the AC50 was 50 µM (active).
Consider `C[C@H]1[C@H](c2ccc(Cl)cc2)SC(=O)N1C(=O)NC1CCCCC1`, for which the compound was classed as inactive.
Same read-out and setting: next, `Clc1ccccc1-c1nnc(-c2ccccc2Cl)nn1`: “inactive”; `O=[N+]([O-])/N=C1\NCCN1Cc1ccc(Cl)nc1`: “inactive”.
As to `CNC(=O)Oc1ccccc1OC(C)C`, the compound was called inactive.
Regarding `CNC(=O)/C=C(\C)OP(=O)(OC)OC`, the compound was classed as inactive.
With `CNC(=O)CSP(=S)(OC)OC`, the result was inactive.
The same measure, in the same setting: the entry for `CC(C)OC(=O)Nc1cccc(Cl)c1` is “inactive”.
Still for that read-out and setting: the entry for `CCOC1Oc2ccc(OS(C)(=O)=O)cc2C1(C)C` (stereo not given) is “inactive”.
On to `CCCN(CCOc1c(Cl)cc(Cl)cc1Cl)C(=O)n1ccnc1`, for which the concentration at half-maximal activity (AC50) was 80.2 µM (active).
As for `O=C(O)CCCOc1ccc(Cl)cc1Cl`, the call was inactive.
`CC1(C)C(C=C(Cl)Cl)C1C(=O)OC(C#N)c1ccc(F)c(Oc2ccccc2)c1` (stereo not given): the result was inactive.
